Assay results from PubChem BioAssay (NCI).
This is part of a sample that, as a whole, favours compounds with a hit. Of some 83,000 tested, about 20% had one in any assay.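 For each line, cells grew in 96-well plates with the test compound present at a single concentration for 48 hours.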 Activity calls are given as the source filed them. How the source made its calls: active means growth percent below 10; inactive means the rest.

Columns and labels:
Assay in all cases: NCI-60 one-dose screen, 48 h (100 = growth as untreated, 0 = no growth, -100 = all killed)
Details in all cases: 10 µM unless noted
NCI-H23 lung = tested on: NCI-H23 lung
NCI-H226 lung = tested on: NCI-H226 lung
NCI-H322M lung = tested on: NCI-H322M lung
HOP-62 NSCLC = tested on: HOP-62 NSCLC
NCI-H460 lung = tested on: NCI-H460 lung
HOP-92 NSCLC = tested on: HOP-92 NSCLC
NCI-H522 lung = tested on: NCI-H522 lung
A549/ATCC NSCLC = tested on: A549/ATCC NSCLC
786-0 renal = tested on: 786-0 renal
COLO 205 colon = tested on: COLO 205 colon

Measured: growth

C=CC(=O)Nc1cc2c(Nc3ccc(F)c(Cl)c3)ncnc2cc1OCCCN1CCOCC1
inactive: NCI-H226 lung 40.2% | HOP-62 NSCLC 12.1% | NCI-H460 lung 31.2% | A549/ATCC NSCLC 22.9%
active: NCI-H23 lung -54.4% | NCI-H322M lung -15.2% | HOP-92 NSCLC -51.7% | NCI-H522 lung -74.6% | 786-0 renal 2.4% | COLO 205 colon 8.89%

Cc1csc(-c2nnc(Nc3ccc(Oc4ncccc4-c4ccnc(N)n4)cc3)c3ccccc23)c1
active: COLO 205 colon -4.72%
inactive: NCI-H23 lung 54.6% | NCI-H226 lung 72.5% | NCI-H322M lung 30.5% | HOP-62 NSCLC 14.6% | NCI-H460 lung 25.3% | HOP-92 NSCLC 85.5% | NCI-H522 lung 30.8% | A549/ATCC NSCLC 26.6% | 786-0 renal 67.9%

O=C(Cn1ccc2ccccc21)Nc1ccc(-c2nc3ccccc3s2)cc1
inactive: NCI-H23 lung 94% | NCI-H226 lung 102% | NCI-H322M lung 98.8% | HOP-62 NSCLC 103% | NCI-H460 lung 105% | HOP-92 NSCLC 105% | NCI-H522 lung 102% | A549/ATCC NSCLC 98.3% | 786-0 renal 103% | COLO 205 colon 101%

O=C(Nc1ccc(N=Nc2ccccc2)cc1)c1cccc2ccccc12
inactive: NCI-H23 lung 81.2% | NCI-H226 lung 78.2% | NCI-H322M lung 77.9% | HOP-62 NSCLC 60.5% | NCI-H460 lung 61.1% | HOP-92 NSCLC 82.5% | NCI-H522 lung 34.9% | A549/ATCC NSCLC 46.1% | 786-0 renal 79.4% | COLO 205 colon 77.1%

COc1cc2ncnc(Nc3ccc(O)cc3)c2cc1OC
inactive: NCI-H23 lung 104% | NCI-H226 lung 95.2% | NCI-H322M lung 12.4% | HOP-62 NSCLC 86.5% | NCI-H460 lung 103% | HOP-92 NSCLC 78% | NCI-H522 lung 11% | A549/ATCC NSCLC 45.8% | 786-0 renal 83.4% | COLO 205 colon 115%

Clc1ccc2c(NCCCNCc3ccc4c(c3)OCO4)ccnc2c1
inactive: NCI-H23 lung 72.7% | NCI-H226 lung 80.1% | NCI-H322M lung 71.8% | HOP-62 NSCLC 42.7% | NCI-H460 lung 60.5% | HOP-92 NSCLC 47.4% | NCI-H522 lung 20.1% | A549/ATCC NSCLC 51.2% | 786-0 renal 66.8%
active: COLO 205 colon -56.6%

C[C@]12O[C@H](C[C@]1(O)CO)n1c3ccccc3c3c4c(c5c6ccccc6n2c5c31)CNC4=O
active: NCI-H23 lung -58.3% | NCI-H226 lung -68.8% | NCI-H322M lung -32.1% | HOP-62 NSCLC -63% | NCI-H460 lung -61.3% | HOP-92 NSCLC -26.3% | NCI-H522 lung -56.2% | A549/ATCC NSCLC -29.9% | 786-0 renal -87.5% | COLO 205 colon -84.9%

CC(N)C(Cc1ccc(Cl)cc1)c1ccc(Cl)cc1 (stereo not given)
active: NCI-H522 lung -18.1% | COLO 205 colon -81.2%
inactive: NCI-H23 lung 92.8% | NCI-H226 lung 88.2% | NCI-H322M lung 83.4% | HOP-62 NSCLC 56% | NCI-H460 lung 66% | HOP-92 NSCLC 21.5% | A549/ATCC NSCLC 42.1% | 786-0 renal 57.1%

CCN1CCN(c2nc(C)cc(N(CCNc3ccnc4cc(Cl)ccc34)Cc3ccc4c(c3)OCO4)n2)CC1
inactive: NCI-H23 lung 67.5% | NCI-H226 lung 75.3% | NCI-H322M lung 36.3% | NCI-H460 lung 18.1% | A549/ATCC NSCLC 20.4%
active: HOP-62 NSCLC -19.8% | HOP-92 NSCLC -4.69% | NCI-H522 lung -0.151% | 786-0 renal -24.5% | COLO 205 colon -75.8%

CCN(CC)CCN1C(=O)c2cccc3c(-c4ccc5c(c4)ncn5C4CCCCC4)ccc(c23)C1=O
active: NCI-H226 lung -29.9% | HOP-62 NSCLC 8.72% | NCI-H460 lung -30.9% | HOP-92 NSCLC -7.68% | 786-0 renal -46.1% | COLO 205 colon -20.4%
inactive: NCI-H23 lung 20.2% | NCI-H322M lung 43.2% | NCI-H522 lung 21.3% | A549/ATCC NSCLC 18.8%

CCCCn1c(C)nc2ccc(Nc3nc(N4CCN(C)CC4)nc4nc[nH]c34)cc21
inactive: NCI-H23 lung 95.5% | NCI-H226 lung 93% | NCI-H322M lung 91.3% | HOP-62 NSCLC 90.9% | NCI-H460 lung 104% | HOP-92 NSCLC 64.8% | NCI-H522 lung 87.2% | A549/ATCC NSCLC 94.2% | 786-0 renal 92.8% | COLO 205 colon 87.9%

COc1ccc(-c2cc3c(C)nc(N)nc3n(C3CCC(OCCO)CC3)c2=O)cn1 (stereo not given)
active: NCI-H226 lung -0.55% | NCI-H322M lung -36.4% | HOP-62 NSCLC -21.9% | NCI-H460 lung 6.78% | HOP-92 NSCLC -32.2% | NCI-H522 lung -1.92% | A549/ATCC NSCLC -38.4% | 786-0 renal -24.1% | COLO 205 colon -61.1%
inactive: NCI-H23 lung 15%
